{"source": "ChEMBL document CHEMBL4513216", "about": "“Probing the Open Global Health Chemical Diversity Library for Multistage-Active Starting Points for Next-Generation Antimalarials” (ACS Infect Dis, 2020)", "note": "In all, about 65,000 compounds went through this assay and about 2,100 (3.2%) showed an effect of 50% or more. The median lay at about -52%. Only a selection was taken, and strong results are over-represented in it overall.", "data": [{"tested_on": "Plasmodium falciparum", "test": "Screen against P. falciparum Asexual Blood Stage (ABS), at 5uM", "type": "functional, Dd2", "settings": "tested at 5 uM", "units": {"INHIBITION": "%"}, "values": [{"smiles": "COc1cc(N2CCC3(CCN(Cc4csc(C)n4)C3=O)C2)ncn1", "note": "(stereo unspecified)", "INHIBITION": -8.45}, {"smiles": "Cc1ccc(CN2Cc3nccn3CC(CN(C)C)C2)s1", "note": "(stereo unspecified)", "INHIBITION": -47.7}, {"smiles": "c1ccc(COC[C@H]2CC[C@H]3[C@H](CCN3Cc3ccccn3)O2)nc1", "INHIBITION": -2.2}, {"smiles": "N#Cc1cccc(CNc2ccc(F)cc2OCCO)c1", "INHIBITION": -11}, {"smiles": "CN1C(=O)CC(c2ccccc2)C12CCN(CC1CC1)CC2", "note": "(stereo unspecified)", "INHIBITION": 16.7}, {"smiles": "COc1ccccc1C(=O)N1Cc2cc(C)ccc2OCC1CN(C)C", "note": "(stereo unspecified)", "INHIBITION": 60.8}, {"smiles": "CC(=O)N1[C@H](CN(C)C)C[C@@H]2CN(C(=O)c3cnc(C)cn3)CC[C@@H]21", "INHIBITION": 29}, {"smiles": "CCSCCC(=O)NC1CCN(C(C)c2ccccc2)CC1", "note": "(stereo unspecified)", "INHIBITION": -58.8}, {"smiles": "CN1CCCC2(CCN(S(=O)(=O)c3ccc(-c4cnco4)s3)C2)C1=O", "note": "(stereo unspecified)", "INHIBITION": -16.8}, {"smiles": "CC(C)N(C)CC(=O)NCc1ccccc1N1CCN(C)CC1", "INHIBITION": 43.8}, {"smiles": "CN1CCC(c2cccc(Cc3ccc(C(F)(F)F)cc3)n2)CC1", "INHIBITION": 52.5}, {"smiles": "Cc1cc(CN2CCCCC2Cn2cncn2)no1", "note": "(stereo unspecified)", "INHIBITION": 57.3}, {"smiles": "Cc1ccccc1NC(=O)CCNC(=O)c1ccoc1", "INHIBITION": -37.5}, {"smiles": "Cc1cnc(N2CCn3c(CN4CCOCC4)nnc3C2)nc1", "INHIBITION": -56.3}, {"smiles": "CS(=O)(=O)N1Cc2cnn(CC3CC3)c2C(COCC2CC2)C1", "note": "(stereo unspecified)", "INHIBITION": -13.5}, {"smiles": "CCNC(=O)[C@@H]1C[C@H](N)CN1Cc1ccc(Sc2ccc(C)cc2)o1", "INHIBITION": 64.6}, {"smiles": "CC(C)N1CCC2(CC1)CC(CC(N)=O)c1ccc(F)cc12", "note": "(stereo unspecified)", "INHIBITION": -12.3}, {"smiles": "Cn1ccnc1CN1CCC2(CC(=O)N(c3ccsc3)C2)C1", "note": "(stereo unspecified)", "INHIBITION": -95.1}, {"smiles": "CCN1CCCC(O)(c2nc(C)c(CCOc3ccc(F)cc3)s2)CC1", "note": "(stereo unspecified)", "INHIBITION": 23.9}, {"smiles": "Cc1nn(C)cc1-c1cc(C(F)(F)F)nn1CCC#N", "INHIBITION": -167}, {"smiles": "Cc1cc2n(n1)CC(CNC1CCN(CCc3ccccc3)CC1)CN2", "note": "(stereo unspecified)", "INHIBITION": 68.6}, {"smiles": "CNc1nc(CNC(=O)Nc2cccc(CSC)c2)cs1", "INHIBITION": 28.7}, {"smiles": "CCn1cc2c(n1)CN(Cc1ccc(F)cc1)CC2COCC1CC1", "note": "(stereo unspecified)", "INHIBITION": -38.3}, {"smiles": "Cc1cc(C(=O)N(CCN(C)C)Cc2ccc(Cl)cc2)no1", "INHIBITION": 53.4}, {"smiles": "CC(=O)NCC(=O)N1CCC(C2CCN(Cc3ccc(Cl)cc3)C2)CC1", "note": "(stereo unspecified)", "INHIBITION": 5.47}, {"smiles": "CCCn1ncc(CN2C[C@@H]3CCCN3C[C@H]2Cc2ccccc2)c1C", "INHIBITION": 57.8}, {"smiles": "COc1ccc(-c2ccnc(C3CCNCC3)c2)cc1", "INHIBITION": 30.9}, {"smiles": "O=C(O)c1cc2c(nc1-c1ccoc1)CCN(CC1CCOC1)CC2", "note": "(stereo unspecified)", "INHIBITION": -108}, {"smiles": "O=C(Cc1cccs1)Nc1cnn(C2CCOCC2)c1", "INHIBITION": -142}, {"smiles": "O=C(c1ccc(-n2cccn2)c(F)c1)N1CCCN2CCCC2C1", "note": "(stereo unspecified)", "INHIBITION": -23.2}, {"smiles": "Cc1ccc(C(=O)N2C[C@H]3CCC[C@@]3(COc3ccccn3)C2)nc1", "INHIBITION": 9.4}, {"smiles": "Cc1nc(CN2CCCn3cnc(COC(C)C)c3C2)cs1", "INHIBITION": -54.9}, {"smiles": "CN(C)CC(=O)N1C[C@@H]2CC[C@H](Oc3ccccc3Cl)[C@@H]2C1", "INHIBITION": 63.7}, {"smiles": "CN(C)C[C@@H]1CCC[C@@H]2CN(c3cccnc3)C[C@@H]21", "INHIBITION": 56.4}, {"smiles": "Cc1ccc(CNC(=O)NC2CCCc3c2cnn3CCO)cn1", "note": "(stereo unspecified)", "INHIBITION": -91.3}, {"smiles": "Cn1cc(CN2CCOC3(CCCN(c4cccc(F)c4)C3)C2)cn1", "note": "(stereo unspecified)", "INHIBITION": -5.32}, {"smiles": "CN(Cc1noc(C(C)(C)C)n1)C1CCCN(c2cccnn2)C1", "note": "(stereo unspecified)", "INHIBITION": -18.2}, {"smiles": "Cc1cnn(CC(C)NCc2csc(-c3ccco3)n2)c1", "note": "(stereo unspecified)", "INHIBITION": -84}, {"smiles": "CN(C)C(=O)CN1CCC2(CC1)COc1ccccc1S(=O)(=O)N(C)C2", "INHIBITION": -44.5}, {"smiles": "Cc1nccc(C(=O)NC(CN2CCCC2=O)c2ccccc2)n1", "note": "(stereo unspecified)", "INHIBITION": -66.1}, {"smiles": "Fc1cccc(NCc2ncc[nH]2)c1", "INHIBITION": -155}, {"smiles": "O=C(CN1CCN(C(=O)c2cccc(-c3ccoc3)c2)CC1)C1CC1", "INHIBITION": -3.7}, {"smiles": "COc1cccc(CN2CCCCCC2c2cccs2)c1OC", "note": "(stereo unspecified)", "INHIBITION": -70.3}, {"smiles": "CC(=O)NCCCNCc1ccc(Cl)c2cccnc12", "INHIBITION": -36.6}, {"smiles": "Cc1csc(NC(=O)CN2CCc3c(nc(C4CC4)n3C)C2)n1", "INHIBITION": -122}, {"smiles": "Cc1ccc(-n2ncc(C(=O)NC3CCCCC3)c2N)cc1", "INHIBITION": -125}, {"smiles": "C[C@@H](N)C(=O)N1CC2(CCNCC2)c2cc(Cl)ccc21", "INHIBITION": 48.2}, {"smiles": "CSCC(C)N(C)C(=O)c1nn(-c2ccc(F)cc2C)cc1O", "note": "(stereo unspecified)", "INHIBITION": -118}, {"smiles": "Cc1cc2n(n1)CC(CNCc1ccc(OCC3CC3)nc1)CN2", "note": "(stereo unspecified)", "INHIBITION": -101}, {"smiles": "CCS(=O)(=O)N1Cc2ccccc2CC1C(=O)OCc1cc(C)no1", "note": "(stereo unspecified)", "INHIBITION": -132}, {"smiles": "CC(CN1CCCC1=O)NC(=O)c1ccc(C(F)(F)F)[nH]c1=O", "note": "(stereo unspecified)", "INHIBITION": -73.3}, {"smiles": "CS(=O)(=O)N1Cc2ccccc2CC2(CCN(Cc3ccccc3)C2)C1", "note": "(stereo unspecified)", "INHIBITION": 9.04}, {"smiles": "CN(C)CCCNC(=O)c1cc(-c2ccc3c(c2)CCO3)n[nH]1", "INHIBITION": -55.4}, {"smiles": "CNC(=O)NC(=O)CN1CCC(c2cccc(F)c2)C1", "note": "(stereo unspecified)", "INHIBITION": -92.5}, {"smiles": "CCN1CCCN(C(=O)c2ccc(NC(=O)CC(C)C)c(C)c2)CC1", "INHIBITION": -98.5}, {"smiles": "COc1ccc(CNCC2CNc3cc(C)nn3C2)cn1", "note": "(stereo unspecified)", "INHIBITION": -171}, {"smiles": "COc1ccc(C2Nc3ccccc3C3=NCCCN32)cc1OC", "note": "(stereo unspecified)", "INHIBITION": -62.4}, {"smiles": "O=C(c1cccnc1SC/C=C/c1ccccc1)N1CCOCC(O)C1", "note": "(stereo unspecified)", "INHIBITION": 55.5}, {"smiles": "Cn1cc(C2CCCN2CCC(=O)N2CCc3sccc3C2)cn1", "note": "(stereo unspecified)", "INHIBITION": -37.7}, {"smiles": "Cc1ccccc1C(=O)Nc1ccc(OC2CCN(C)CC2)cc1", "INHIBITION": -41.5}, {"smiles": "CN1CCN(C(=O)CCn2nnc3ccccc32)CC(C(N)=O)C1", "note": "(stereo unspecified)", "INHIBITION": -71.9}, {"smiles": "Cc1cc(NC(=O)CN2CCCC(Cn3nc(C)nc3C)C2)n(C)n1", "note": "(stereo unspecified)", "INHIBITION": 54.5}, {"smiles": "CC(=O)N1[C@H](CN(C)C)C[C@@H]2CN(C(=O)c3cccn3C)CC[C@@H]21", "INHIBITION": 56.5}, {"smiles": "CC(C)CNC(=O)CC1(Cn2cnnn2)CCCCC1", "INHIBITION": -92.1}, {"smiles": "Clc1ccc(N2CCN(CCCN3CCCCC3)CC2)nc1", "INHIBITION": 69.2}, {"smiles": "COc1ccc(C[C@H]2CN(c3cc(OC)ncn3)CC[C@@H]2OC)cc1", "INHIBITION": -0.505}]}]}
